Laboratory results: ChEMBL document CHEMBL5606460, “ASAP - DENV-2 NS2B-NS3 protease fluorescence single point” (2024)
The campaign covered roughly 2,000 compounds. About 110 (5.5%) showed an effect of 50% or more. The entries come from a sample that favours strong results as a whole.

Target: Genome polyprotein (dengue virus type 2) (UniProt P29990)
[1] = Thailand/16681/1984, Concentration 25.0 uM, Number of replicates 1.0

Question: With `CNC(=O)c1cc(Cl)c(F)cc1NS(=O)(=O)c1ccc(Oc2ccccc2Cl)cc1` as the compound, how does the inhibition (Thailand/16681/1984, Concentration 49.5 uM, Number of replicates 2.0, Standard deviation 0.030615470758313425 %) read?
Answer: The inhibition was 98.6%.

Question: What about the inhibition (Thailand/16681/1984, Concentration 99.01 uM, Number of replicates 2.0, Standard deviation 0.03013533386007732 %) of the same compound?
Answer: The inhibition was 99.7%.

Question: What about the inhibition (Thailand/16681/1984, Concentration 198.0 uM, Number of replicates 2.0, Standard deviation 0.00477978979592347 %) of the same compound?
Answer: Its inhibition is 98.7%.

Question: Which results are given for `Cc1cc(NS(=O)(=O)c2ccc(Oc3ccccc3Cl)cc2)c(C(=O)NCC(F)(F)F)cc1F`?
Answer: inhibition (Thailand/16681/1984, Concentration 49.5 uM, Number of replicates 2.0, Standard deviation 0.004288863304468577 %): 80.7%; inhibition (Thailand/16681/1984, Concentration 99.01 uM, Number of replicates 2.0, Standard deviation 0.05387243894141284 %): 85%; inhibition (Thailand/16681/1984, Concentration 198.0 uM, Number of replicates 2.0, Standard deviation 0.06674981844803736 %): 82.2%

Question: For `CNC(=O)c1cc(Cl)cc(OC)c1NS(=O)(=O)c1ccc(Oc2ccccc2Cl)cc1`, which inhibition (Thailand/16681/1984, Concentration 49.5 uM, Number of replicates 2.0, Standard deviation 0.8103097460864452 %) is on record?
Answer: Its inhibition is 1.45%.

Question: What about the inhibition (Thailand/16681/1984, Concentration 99.01 uM, Number of replicates 2.0, Standard deviation 1.6946405270728757 %) of the same compound?
Answer: The inhibition was 1.53%.

Question: What about the inhibition (Thailand/16681/1984, Concentration 198.0 uM, Number of replicates 2.0, Standard deviation 1.1024722794831296 %) of the same compound?
Answer: Its inhibition is -0.559%.

Question: Which results are given for `CNC(=O)c1nccnc1NS(=O)(=O)c1ccc(Oc2ccccc2Cl)cc1`?
Answer: inhibition (Thailand/16681/1984, Concentration 49.5 uM, Number of replicates 2.0, Standard deviation 1.5095148361141704 %): 0.146%; inhibition (Thailand/16681/1984, Concentration 99.01 uM, Number of replicates 2.0, Standard deviation 1.499470483470751 %): 2.7%; inhibition (Thailand/16681/1984, Concentration 198.0 uM, Number of replicates 2.0, Standard deviation 0.45486328764545614 %): 7.74%

Question: How did the inhibition (Thailand/16681/1984, Concentration 49.5 uM, Number of replicates 2.0, Standard deviation 1.7443589304782063 %) turn out when `CNC(=O)c1cc(Cl)c(OC)cc1NS(=O)(=O)c1ccc(Oc2ccccc2Cl)cc1` was run?
Answer: The inhibition was 79.2%.

Question: And the inhibition (Thailand/16681/1984, Concentration 99.01 uM, Number of replicates 2.0, Standard deviation 0.14348540542006383 %)?
Answer: The inhibition was 98.5%.

Question: What about the inhibition (Thailand/16681/1984, Concentration 198.0 uM, Number of replicates 2.0, Standard deviation 0.05118043543332502 %) of the same compound?
Answer: The inhibition was 99.3%.

Question: How did the inhibition (Thailand/16681/1984, Concentration 49.5 uM, Number of replicates 2.0, Standard deviation 1.1725472419342977 %) turn out when `CN1CCN(c2ccc(CCNc3ccccc3F)cc2)CC1` was run?
Answer: Its inhibition is -4.52%.

Question: What about the inhibition (Thailand/16681/1984, Concentration 99.01 uM, Number of replicates 2.0, Standard deviation 1.0151129155310683 %) of the same compound?
Answer: The inhibition was -3.89%.

Question: And the inhibition (Thailand/16681/1984, Concentration 198.0 uM, Number of replicates 2.0, Standard deviation 0.9851713728804441 %)?
Answer: The inhibition was -1.99%.

Question: With `CNS(=O)(=O)c1ccc(CNCc2ccc(N3CCN(C)CC3)cc2)cc1` as the compound, how does the inhibition (Thailand/16681/1984, Concentration 49.5 uM, Number of replicates 2.0, Standard deviation 0.2679515396874046 %) read?
Answer: Its inhibition is -1.41%.

Question: What about the inhibition (Thailand/16681/1984, Concentration 99.01 uM, Number of replicates 2.0, Standard deviation 0.0046358372348345115 %) of the same compound?
Answer: The inhibition was -0.423%.

Question: What about the inhibition (Thailand/16681/1984, Concentration 198.0 uM, Number of replicates 2.0, Standard deviation 1.744466130987394 %) of the same compound?
Answer: The inhibition was 0.949%.

Question: Which results are given for `CC(C)(C)OC(=O)N1CCOC[C@H]1CNCc1nnc2ccccn12`?
Answer: inhibition (Thailand/16681/1984, Concentration 49.5 uM, Number of replicates 2.0, Standard deviation 3.6636813935617547 %): -2.66%; inhibition (Thailand/16681/1984, Concentration 99.01 uM, Number of replicates 2.0, Standard deviation 2.060655687099608 %): -2.48%; inhibition (Thailand/16681/1984, Concentration 198.0 uM, Number of replicates 2.0, Standard deviation 3.020799081222525 %): -1.72%

Question: Which inhibition (Thailand/16681/1984, Concentration 49.5 uM, Number of replicates 2.0, Standard deviation 1.6949837288603 %) does the source give for `CC(C)Cn1cccc(C(=O)Nc2ccncc2)c1=O` here?
Answer: The inhibition was 4.6%.

Question: And the inhibition (Thailand/16681/1984, Concentration 99.01 uM, Number of replicates 2.0, Standard deviation 0.80587134576346 %)?
Answer: The inhibition was 8.75%.

Question: What about the inhibition (Thailand/16681/1984, Concentration 198.0 uM, Number of replicates 2.0, Standard deviation 0.4281674737986559 %) of the same compound?
Answer: Its inhibition is 16%.

Question: What does the source list for `Cc1cc(CO)c2cccc(Cc3ccccc3NC(=O)Cc3csc(Cc4ccccc4)n3)c2n1`?
Answer: inhibition (Thailand/16681/1984, Concentration 49.95 uM, Number of replicates 2.0, Standard deviation 1.2441700790071646 %): -0.54%; inhibition (Thailand/16681/1984, Concentration 99.9 uM, Number of replicates 2.0, Standard deviation 1.3300226430755788 %): 0.901%

Question: With `O=Cc1ccc(N2CCC(C(=O)N3CCC(O)(c4ccc(Br)cc4)CC3)CC2)cc1` as the compound, how does the inhibition [1] read?
Answer: Its inhibition is 14.6%.

Question: How did the inhibition [1] turn out when `O=Cc1ccc(N2CCC(C(=O)NCc3cccc([N+](=O)[O-])c3)CC2)cc1` was run?
Answer: Its inhibition is 11%.

Question: For `NC(=O)c1ccc(Cl)c(NC(=O)C2CCN(c3ccc(C=O)cc3)CC2)c1`, which inhibition [1] is on record?
Answer: The inhibition was 13.8%.

Question: What does the source list for `Cc1cc(CO)c2cccc(Cc3cccc(NC(=O)Cc4cccc(CN)c4)c3)c2n1`?
Answer: inhibition (Thailand/16681/1984, Concentration 49.95 uM, Number of replicates 2.0, Standard deviation 1.5571170041089204 %): 9.22%; inhibition (Thailand/16681/1984, Concentration 99.9 uM, Number of replicates 2.0, Standard deviation 3.140543082582705 %): 20.8%

Question: Which inhibition (Thailand/16681/1984, Concentration 49.5 uM, Number of replicates 2.0, Standard deviation 1.8366578313187596 %) does the source give for `C[C@@H](NC(=O)OCc1ccccc1)C(=O)Nc1cccc(CN)c1` here?
Answer: Its inhibition is -7.57%.

Question: What about the inhibition (Thailand/16681/1984, Concentration 198.0 uM, Number of replicates 2.0, Standard deviation 1.0835833369227144 %) of the same compound?
Answer: Its inhibition is -9.56%.

Question: With `CC(C)(C)[C@@H](NC(=O)OCc1ccccc1)C(=O)Nc1cccc(CN)c1` as the compound, how does the inhibition (Thailand/16681/1984, Concentration 49.5 uM, Number of replicates 2.0, Standard deviation 1.83793572376561 %) read?
Answer: Its inhibition is -6.76%.

Question: And the inhibition (Thailand/16681/1984, Concentration 99.01 uM, Number of replicates 2.0, Standard deviation 1.8206757463634287 %)?
Answer: Its inhibition is -7.66%.

Question: And the inhibition (Thailand/16681/1984, Concentration 198.0 uM, Number of replicates 2.0, Standard deviation 1.2664180516369132 %)?
Answer: Its inhibition is -8.05%.

Question: `CC(C)C[C@@H](NC(=O)OCc1ccccc1)C(=O)Nc1cccc(CN)c1` was tested. Which inhibition (Thailand/16681/1984, Concentration 49.5 uM, Number of replicates 2.0, Standard deviation 3.1792600205617827 %) did it give?
Answer: The inhibition was -4.42%.

Question: What about the inhibition (Thailand/16681/1984, Concentration 99.01 uM, Number of replicates 2.0, Standard deviation 3.3347078817009965 %) of the same compound?
Answer: The inhibition was -3.69%.

Question: And the inhibition (Thailand/16681/1984, Concentration 198.0 uM, Number of replicates 2.0, Standard deviation 3.065424880922284 %)?
Answer: Its inhibition is -2.71%.

Question: `NCc1cccc(NC(=O)[C@@H](NC(=O)OCc2ccccc2)C(C2CCC2)C2CCC2)c1` was tested. Which inhibition (Thailand/16681/1984, Concentration 49.5 uM, Number of replicates 2.0, Standard deviation 1.0931409988329541 %) did it give?
Answer: Its inhibition is 0.575%.

Question: And the inhibition (Thailand/16681/1984, Concentration 99.01 uM, Number of replicates 2.0, Standard deviation 7.259842534821406 %)?
Answer: The inhibition was 21.9%.

Question: What about the inhibition (Thailand/16681/1984, Concentration 198.0 uM, Number of replicates 2.0, Standard deviation 0.026391345013157583 %) of the same compound?
Answer: Its inhibition is 99.8%.

Question: How did the inhibition (Thailand/16681/1984, Concentration 49.5 uM, Number of replicates 2.0, Standard deviation 0.4735169770341957 %) turn out when `NCc1cccc(NC(=O)[C@@H](CO)NC(=O)OCc2ccccc2)c1` was run?
Answer: Its inhibition is -3.34%.

Question: What about the inhibition (Thailand/16681/1984, Concentration 99.01 uM, Number of replicates 2.0, Standard deviation 2.1222171442022573 %) of the same compound?
Answer: The inhibition was -3.24%.

Question: And the inhibition (Thailand/16681/1984, Concentration 198.0 uM, Number of replicates 2.0, Standard deviation 1.1527028197814282 %)?
Answer: Its inhibition is -3.94%.

Question: Which inhibition (Thailand/16681/1984, Concentration 49.5 uM, Number of replicates 2.0, Standard deviation 3.75421470496627 %) does the source give for `NCc1cccc(NC(=O)[C@@H](NC(=O)OCc2ccccc2)C2CCCCC2)c1` here?
Answer: The inhibition was -3.1%.

Question: What about the inhibition (Thailand/16681/1984, Concentration 99.01 uM, Number of replicates 2.0, Standard deviation 3.4431804249233626 %) of the same compound?
Answer: Its inhibition is -1.76%.

Question: And the inhibition (Thailand/16681/1984, Concentration 198.0 uM, Number of replicates 2.0, Standard deviation 6.458747607105988 %)?
Answer: The inhibition was 79.9%.
